Assay results taken from PubChem BioAssay AID750 (Sanford-Burnham Center for Chemical Genomics, 2007).
Among all 86,000 compounds or so, about 140 (0.16%) were called active.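 The calls were made as follows: active = activation factor of at least 2 for MT1-MMP transcription at 10 µM; inactive = the rest.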 The list comes from a sample in which actives are over-represented; it also holds similar structures and randomly drawn compounds.

Experiment: MT1-MMP promoter reporter activation – cell-based, luciferase luminescence, primary screen (AID 750)
Details: HT1080 MT1-MMP promoter luciferase reporter, overnight, at 10 µM, active compounds read high

Compound	activation factor
O=C(Nc1nncs1)c1cccc(S(=O)(=O)N2CCCCC2)c1	1 (inactive)
O=C(OC1CCCCC1=O)c1cccc(S(=O)(=O)NCc2ccccc2)c1 (stereo not given)	1.2 (inactive)
O=c1[nH]c(SCc2ccccc2)nnc1-c1ccccc1	1.1 (inactive)
COc1ccc(C(CC(=O)O)NC(=O)Cc2ccccc2)cc1 (stereo not given)	1.2 (inactive)
COc1ccc(OC)c(-n2nnnc2SCC(=O)Nc2cc(C)ccc2OC)c1	1 (inactive)
CCCNC(=O)c1ccc(Cl)c(Cl)c1	1 (inactive)
CCCNC(=O)NCc1ccc(N2CCCC2=O)cc1	1.1 (inactive)
CN1CCN(C(=O)Cn2c(C(F)(F)F)nc3ccccc32)CC1	1.2 (inactive)
CNC(=S)N1N=C(c2ccccc2)CC1c1ccc(Br)cc1 (stereo not given)	1.3 (inactive)
COC(=O)[C@H](Cc1ccccc1)NC(=O)[C@@H]1C[C@H]1[C@@H](NC(=O)OCc1ccccc1)c1ccccc1	1.1 (inactive)
CC1=NN(C(C)C)C(=O)C1	1.2 (inactive)
CCOC(=O)C1=C(CCc2ccccc2)NC(=O)NC1c1ccc2ccccc2c1 (stereo not given)	1.4 (inactive)
CC(C)(C)N1CC(c2nc3ccccc3n2Cc2ccc(F)cc2)CC1=O (stereo not given)	1.2 (inactive)
COc1ccc(/C(O)=C2/C(=O)C(=O)N(CC3CCCO3)C2c2ccc(OC)c(OC)c2)cc1 (stereo not given)	1.3 (inactive)
Cc1ccc(-c2csc(NC(=O)Cc3cccs3)n2)cc1C	1.3 (inactive)
CCN1CCCC1Cn1cnc2c([nH]c3cc(OC)ccc32)c1=O (stereo not given)	1.1 (inactive)
O=P(O)(CP(=O)(c1ccccc1)c1ccccc1)c1ccccc1O	1.2 (inactive)
CC(C)C(NC(=O)c1ccc(Cl)cc1)C(=O)O (stereo not given)	1.1 (inactive)
COc1ccccc1CCNC(=O)c1cnccn1	1.2 (inactive)
O=C1/C(=C/c2cccs2)CCc2ccccc21	1.8 (inactive)
O=C(Nc1nccs1)c1cc(S(=O)(=O)N2CCOCC2)c(Cl)cc1Cl	1 (inactive)
CCn1nc(C)c(NC(=O)/C=C/c2ccc(OC)c(COc3ccc(Br)cc3)c2)c1C	0.9 (inactive)
COc1ccccc1NC(=O)CSc1nnc(C)n1CC1CCCO1 (stereo not given)	1.1 (inactive)
CCOC(=O)Nc1sc(C(=O)N(C)C)c(C)c1C(=O)OCC	1 (inactive)
Cc1ccc(C(CC(=O)O)Nc2nc(N3CCCCC3)nc(N3CCCCC3)n2)cc1 (stereo not given)	2 (active)
CC1CCC2(CC1)NC(=O)N(CC(=O)c1cccn1C)C2=O (stereo not given)	1.2 (inactive)
CCOC(=O)C1=C(C)NC(=O)NC1c1ccccc1 (stereo not given)	1.1 (inactive)

Compound	activation factor
CCOC(=O)c1[nH]c(C)c(C(=O)OCC(=O)N2c3ccccc3CC2C)c1C (stereo not given)	1 (inactive)
O=C(CCc1ccccc1)NCC#CC(O)c1ccc(Br)cc1 (stereo not given)	1.2 (inactive)
Cc1ccc(S(=O)(=O)Nc2nc(C)cc(-n3nc(C)cc3C)n2)cc1	1 (inactive)
COc1ccc(C(=O)NN(C)c2nc(-c3ccccc3)cc(C)c2S(C)(=O)=O)cc1	1.1 (inactive)
OC(CN1C2=NCCCN2c2ccccc21)c1ccc(Br)cc1 (stereo not given)	1.2 (inactive)
CCOc1ccc(-c2nc(C)sc2CC(=O)O)cc1	1 (inactive)
Cc1ccc(S(=O)(=O)NC(=O)COc2ccccc2C)cc1	1.2 (inactive)
COc1ccc(Br)cc1CN1CCN(C(=O)c2cccc(OC)c2OC)CC1	1.1 (inactive)
Cc1[nH]n(-c2ccc(Cl)cc2)c(=O)c1/C=N/n1c(C)nc2ccccc2c1=O	1 (inactive)
CC1(C(=O)NCCc2c[nH]c3ccccc23)C=CC2(CCCCC2)N1C(=O)c1ccccc1 (stereo not given)	1 (inactive)
COc1cccc(NC(=O)CN2CCN(c3nc(-c4cccc(OC)c4)cs3)CC2)c1	1.2 (inactive)
Cc1ccc(S(=O)(=O)c2c(COC(=O)c3cccc(Cl)c3)c(-c3ccccc3)nn2C)cc1	1.1 (inactive)
COc1ccccc1NC(=O)C1CCCN(c2cc(C)nc3ncnn23)C1 (stereo not given)	1.1 (inactive)
CCCNC(=O)CN(Cc1ccccc1F)S(=O)(=O)c1ccc(C)cc1	1.3 (inactive)
CCOc1ccc(NC(=O)c2ccccc2NS(C)(=O)=O)cc1	1.3 (inactive)
COc1ccc(CNc2ccc3c(c2)CCC3)cc1OC	1.1 (inactive)
O=C(CN1C(=O)C2C3C=CC(C3)C2C1=O)Nc1nc(-c2ccccn2)cs1 (stereo not given)	1.2 (inactive)
O=C(O)c1cc2ccccc2c(=O)s1	1.1 (inactive)
CCCCNS(=O)(=O)c1ccc(S(=O)(=O)n2cnc3ccccc32)cc1	1.1 (inactive)
CC(C)CCNC(=O)CC1C(=O)N(Cc2ccccc2)C(C)c2nc3ccccc3n21 (stereo not given)	1 (inactive)
Cn1c(=N)n(CC(O)c2ccccc2)c2ccccc21 (stereo not given)	1.5 (inactive)
c1ccc(CCn2nnnc2CN2CCN(C3CCCC3)CC2)cc1	1.1 (inactive)
CCCCNC(=O)C1CCCN(S(=O)(=O)c2ccc(S(=O)(=O)NCC(C)C)cc2)C1 (stereo not given)	1.2 (inactive)
CCn1c(SCC(=O)Nc2nc(C)cs2)nnc1C(C)NC(=O)c1ccccc1 (stereo not given)	1.3 (inactive)
Cc1cc(C)n(-c2c(F)c(F)c(COC(=O)c3ccccc3)c(F)c2F)n1	1.1 (inactive)
CC(C)C[C@@H](N)c1nnc(SCC(=O)c2ccc(Cl)cc2)o1	1.1 (inactive)
O=C(Nc1nnc(SCc2c(Cl)cccc2Cl)s1)C1CCCO1 (stereo not given)	1.2 (inactive)

Compound	activation factor
CCn1c(CC(=O)Nc2ccc(C)cc2)nnc1SCC(=O)Nc1nc(C)cs1	1.1 (inactive)
S=C1NC(c2ccccc2)=NCN1c1ccc(Br)cc1	1.2 (inactive)
Cc1cnc(NC(=O)CSc2nnc(C)s2)s1	1 (inactive)
CC1(C)Cc2cccc(OCC(N)=O)c2O1	1.2 (inactive)
CCOn1c(SC(C)C)nc2ccccc2c1=O	1.1 (inactive)
COC(=O)C1CCN(CC(N)=O)CC1	1.1 (inactive)
C=C(C)C(=O)Nc1cccc(C(C)=O)c1	1.3 (inactive)
Cc1cc(NC(=O)CN2CCCC(C)C2)n(-c2nc3ccccc3s2)n1 (stereo not given)	1.2 (inactive)
Cc1ccc(-n2cc3ccc([N+](=O)[O-])cc3n2)cc1	0.9 (inactive)
Cn1nc(C(F)(F)F)c2cc(NC(=O)OCC(C)(C)C)sc21	1 (inactive)
CC(N=Cc1nc(-c2ccccc2)oc1O)c1ccccc1 (stereo not given)	1.2 (inactive)
O=C(NCc1ccccc1Cl)c1csc2c1CCCCC2	1.1 (inactive)
CCN(CC)C(=O)CSc1nc2ccccc2n1CC(=O)N1CCN(c2ccccc2OC)CC1	1.1 (inactive)
C=C(Cl)COC(=O)C1C2C=CC(C2)C1C(=O)O (stereo not given)	1.1 (inactive)
COc1ccc(N2CCN(C(=O)CNC(=O)c3ccc(C(C)(C)C)cc3)CC2)cc1	1.1 (inactive)
CCOc1ccc(S(=O)(=O)NCCSc2ccccc2)cc1	1.1 (inactive)
O=C(c1cc2c(s1)CCC2)N1CCN(c2ccccc2)CC1	1.1 (inactive)
CCCc1noc2c1/C(=N\O)CCC2	1.1 (inactive)
O=C(NCc1ccc2c(c1)OCO2)C12CC3CC(CC(C3)C1)C2	1 (inactive)
Cn1c(C(=O)OC(C(=O)NC2CCCCC2)c2ccccn2)cc2sccc21 (stereo not given)	1.2 (inactive)
COc1ccccc1NC(=O)/C=C/C(N)=O	1.3 (inactive)
Cc1nn(C)cc1CNC(=O)Nc1ccc(Cl)cc1	1.7 (inactive)
COc1ccccc1NC(=O)CC(NCCN(C)C)C(=O)O (stereo not given)	1 (inactive)
O=C1C2N=NN(CC(=O)N3N=C(c4cccc5ccccc45)CC3c3ccccc3)C2C(=O)N1c1ccccc1 (stereo not given)	1.2 (inactive)
c1ccc2[nH]c(NCCN3CCOCC3)nc2c1	1.1 (inactive)
COc1ccc(NC(=O)Cn2c(=O)n(Cc3ccco3)c(=O)c3ccccc32)cc1	1 (inactive)
CCc1ccc(CNC(=O)C2CCCN(c3nc4ccccc4o3)C2)cc1 (stereo not given)	1.1 (inactive)

Compound	activation factor
COc1ccc(C2=Nc3cc(C)ccc3OC2)cc1	0.9 (inactive)
CCC(C)(C(=O)NC1CCCCC1)N(C)C(=O)c1ccc2c(c1)OCO2 (stereo not given)	1 (inactive)
CCC(C)NC(=O)C1CCCN(C(=O)NC2CCCCC2)C1 (stereo not given)	1.2 (inactive)
COc1cc(OC)cc(-c2cc3nc(C4CCN(C(=O)OC(C)(C)C)CC4)cc(=O)n3[nH]2)c1	1.1 (inactive)
COc1ccc(S(=O)(=O)Nc2ccc3oc(C)c(C(C)=O)c3c2)cc1	1.1 (inactive)
Cc1ccc(/C=N/NC(=O)C2=NNC(c3ccccc3)(c3ccccc3)C2)c(O)c1	1.1 (inactive)
OC(CN=c1sc2ccccc2n1CC(O)COc1ccccc1)COc1ccccc1 (stereo not given)	1.4 (inactive)
CC1(C)N=C(c2ccccn2)C(C)(C)N1O	1 (inactive)
COc1ccc(NC(=O)CSc2nc(NS(=O)(=O)c3ccc(C)cc3)cc(=O)[nH]2)cc1	1.3 (inactive)
CC(C)NC(=O)CSc1nnc(COc2ccccc2Cl)o1	1.1 (inactive)
Cc1ccc(C(=O)N2CCCC2)c(F)c1F	1.2 (inactive)
CC/S(CC1CC1(Cl)Cl)=N\S(=O)(=O)c1ccc(C)cc1 (stereo not given)	1 (inactive)
CC1CC(C)CN(CC(=O)N2c3ccccc3CCc3ccccc32)C1 (stereo not given)	1.1 (inactive)
Cc1ccc(C2(C(F)(F)F)N=C3Sc4cc(C)cc(C)c4N3C(=O)N2)cc1 (stereo not given)	1.1 (inactive)
O=C(CCn1c(SCC(=O)c2ccccc2)nc2ccccc2c1=O)NCc1ccc(F)cc1	1.1 (inactive)
Cc1cc2nc(SCCN3CCOCC3)[nH]c2cc1C	2 (active)
O=C(NCCCN1CCCCC1)c1ccc2c(c1)NC(=O)C(N1CCOCC1)S2 (stereo not given)	1.1 (inactive)
CCCCCCSc1nsc(N)n1	1.4 (inactive)
O=C(N/N=C\c1cccc(Br)c1)c1ccccc1-n1cccc1	1.4 (inactive)
Cc1ccc(SCC(=O)c2cc(C)c(OC(=S)N(C)C)c(C)c2)cc1	1.9 (inactive)
CN(Cc1nc2ccccc2c(=O)[nH]1)Cc1cc(=O)oc2ccc3ccccc3c12	1 (inactive)
COc1ccc(C2=NOC3(CC(=O)N(c4ccc(Cl)cc4)C3=O)C2)c(OC)c1 (stereo not given)	1 (inactive)
O=C(NCCN1CCN(Cc2ccccc2)CC1)c1cc2c(=O)[nH]c3ccccc3c2s1	1 (inactive)
COc1ccc(C)cc1NC(=O)CCS(=O)(=O)c1cccc2nonc12	1 (inactive)
